# According to article PMC11062922 (Nature Chemical Biology, 2023):
# Where two headings read alike, the source gives them in different places.
# Legend:
# CDK4 = system: CDK4; parameters: species or system human, MV4-11 + K-562 + COLO205 + SK-N-BE2 + OVCAR-8; settings: read-out: apparent Kd, compound concentrations: 100 nM and 1000 nM (sheet 'Samples'), n = 1
# MAP2K2 = system: MAP2K2; parameters: species or system human, MV4-11 + K-562 + COLO205 + SK-N-BE2 + OVCAR-8; settings: read-out: apparent Kd; compound concentrations: 100 nM and 1000 nM (sheet 'Samples'), CATDS: 0.35471612701675298; n = 1
# PDGFRB = system: PDGFRB; parameters: species or system human, MV4-11 + K-562 + COLO205 + SK-N-BE2 + OVCAR-8; settings: read-out: apparent Kd; compound concentrations: 100 nM and 1000 nM (sheet 'Samples'), CATDS: 0.32038670462926999; n = 1
# CDK16 = system: CDK16; parameters: species or system human, MV4-11 + K-562 + COLO205 + SK-N-BE2 + OVCAR-8; settings: read-out: apparent Kd, n = 1
# CDK17 = system: CDK17; parameters: species or system human, MV4-11 + K-562 + COLO205 + SK-N-BE2 + OVCAR-8; settings: read-out: apparent Kd; compound concentrations:100 nM and 1000 nM (sheet 'Samples'); n = 1
# CDKL5 = system: CDKL5; parameters: species or system human, MV4-11 + K-562 + COLO205 + SK-N-BE2 + OVCAR-8; settings: read-out: apparent Kd, n = 1
# CLK1 = system: CLK1; parameters: species or system human, MV4-11 + K-562 + COLO205 + SK-N-BE2 + OVCAR-8; settings: read-out: apparent Kd, n = 1
# CLK4 = system: CLK4; parameters: species or system human, MV4-11 + K-562 + COLO205 + SK-N-BE2 + OVCAR-8; settings: read-out: apparent Kd, n = 1
# DYRK1A = system: DYRK1A; parameters: species or system human, MV4-11 + K-562 + COLO205 + SK-N-BE2 + OVCAR-8; settings: read-out: apparent Kd, n = 1
# GSK3A = system: GSK3A; parameters: species or system human, MV4-11 + K-562 + COLO205 + SK-N-BE2 + OVCAR-8; settings: read-out: apparent Kd, compound concentrations: 100 nM and 1000 nM (sheet 'Samples'), n = 1
# GSK3B = system: GSK3B; parameters: species or system human, MV4-11 + K-562 + COLO205 + SK-N-BE2 + OVCAR-8; settings: read-out: apparent Kd, n = 1
# CDK2 = system: CDK2; parameters: species or system human, MV4-11 + K-562 + COLO205 + SK-N-BE2 + OVCAR-8; settings: read-out: apparent Kd; compound concentrations: 100 nM and 1000 nM (sheet 'Samples'), CATDS: 3.2251458753321499E-2; n = 1
# CDK9 = system: CDK9; parameters: species or system human, MV4-11 + K-562 + COLO205 + SK-N-BE2 + OVCAR-8; settings: read-out: apparent Kd; compound concentrations: 100 nM and 1000 nM (sheet 'Samples'), CATDS: 6.6122234274616706E-2; n = 1
# CSNK1D = system: CSNK1D; parameters: species or system human, MV4-11 + K-562 + COLO205 + SK-N-BE2 + OVCAR-8; settings: read-out: apparent Kd; compound concentrations: 100 nM and 1000 nM (sheet 'Samples'), CATDS: 3.5838047250471398E-2; n = 1
# CSNK1E = system: CSNK1E; parameters: species or system human, MV4-11 + K-562 + COLO205 + SK-N-BE2 + OVCAR-8; settings: read-out: apparent Kd; compound concentrations: 100 nM and 1000 nM (sheet 'Samples'), CATDS: 3.1149336029707601E-2; n = 1
# FLT3 = system: FLT3; parameters: species or system human, MV4-11 + K-562 + COLO205 + SK-N-BE2 + OVCAR-8; settings: read-out: apparent Kd; compound concentrations: 100 nM and 1000 nM (sheet 'Samples'), CATDS: 6.99540125282513E-2; n = 1
# ICK = system: ICK; parameters: species or system human, MV4-11 + K-562 + COLO205 + SK-N-BE2 + OVCAR-8; settings: read-out: apparent Kd; compound concentrations: 100 nM and 1000 nM (sheet 'Samples'), CATDS: 8.4231126757800603E-2; n = 1
# NEK9 = system: NEK9; parameters: species or system human, MV4-11 + K-562 + COLO205 + SK-N-BE2 + OVCAR-8; settings: read-out: apparent Kd; compound concentrations: 100 nM and 1000 nM (sheet 'Samples'), CATDS: 3.4709334986352897E-2; n = 1
# NNT = system: NNT; parameters: species or system human, MV4-11 + K-562 + COLO205 + SK-N-BE2 + OVCAR-8; settings: read-out: apparent Kd; compound concentrations: 100 nM and 1000 nM (sheet 'Samples'), CATDS: 3.3051747730414797E-2; n = 1
# NUAK1 = system: NUAK1; parameters: species or system human, MV4-11 + K-562 + COLO205 + SK-N-BE2 + OVCAR-8; settings: read-out: apparent Kd; compound concentrations: 100 nM and 1000 nM (sheet 'Samples'), CATDS: 4.2227707983222298E-2; n = 1
# Q6ZSR9 = Q6ZSR9 (human, UniProt Q6ZSR9); parameters: species or system MV4-11 + K-562 + COLO205 + SK-N-BE2 + OVCAR-8; settings: read-out: apparent Kd; compound concentrations: 100 nM and 1000 nM (sheet 'Samples'), CATDS: 7.3176607259513596E-2; n = 1
# Sequence of Q6ZSR9 (Q6ZSR9 whole entry, looked up): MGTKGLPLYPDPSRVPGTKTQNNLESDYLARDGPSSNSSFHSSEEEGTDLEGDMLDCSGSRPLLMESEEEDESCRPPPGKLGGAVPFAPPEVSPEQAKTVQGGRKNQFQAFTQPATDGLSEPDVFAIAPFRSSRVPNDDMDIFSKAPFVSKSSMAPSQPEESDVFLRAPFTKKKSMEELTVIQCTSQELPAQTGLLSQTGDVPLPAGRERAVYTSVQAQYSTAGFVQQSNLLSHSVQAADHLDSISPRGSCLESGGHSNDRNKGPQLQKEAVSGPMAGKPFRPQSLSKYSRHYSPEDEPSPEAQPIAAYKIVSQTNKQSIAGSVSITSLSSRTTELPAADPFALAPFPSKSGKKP
# RIOK2 = system: RIOK2; parameters: species or system human, MV4-11 + K-562 + COLO205 + SK-N-BE2 + OVCAR-8; settings: read-out: apparent Kd; compound concentrations: 100 nM and 1000 nM (sheet 'Samples'), CATDS: 3.29501520790835E-2; n = 1
# TGFBR2 = system: TGFBR2; parameters: species or system human, MV4-11 + K-562 + COLO205 + SK-N-BE2 + OVCAR-8; settings: read-out: apparent Kd; compound concentrations: 100 nM and 1000 nM (sheet 'Samples'), CATDS: 8.2747157817186001E-2; n = 1
# [1] = compound concentrations:100 nM and 1000 nM (sheet 'Samples')
smiles,measurement,setting,value
COc1cc2ncn(-c3cc(OCc4ccccc4C(F)(F)F)c(C(=O)N(C)C)s3)c2cc1OC [GSK1030062A],potency estimated from few doses,CDK4; CATDS: 0.32683838675566101,2020 nM
same,potency estimated from few doses,MAP2K2,1720 nM
same,potency estimated from few doses,PDGFRB,2110 nM
CCN1CCC(CC(=O)Nc2n[nH]c3nnc(-c4cccc(F)c4F)cc23)CC1.O=C(O)[C@H](O)[C@@H](O)C(=O)O [SB-698596-AC],potency estimated from few doses,CDK16; [1],53.3 nM
same,potency estimated from few doses,CDK17,995 nM
same,potency estimated from few doses,CDKL5; [1],46.9 nM
same,potency estimated from few doses,CLK1; [1],693 nM
same,potency estimated from few doses,CLK4; [1],1420 nM
same,potency estimated from few doses,DYRK1A; [1],1520 nM
same,potency estimated from few doses,GSK3A; CATDS: 0.61035791771228698,0.905 nM
same,potency estimated from few doses,GSK3B; [1],2.33 nM
COc1cccc(Nc2nccc(-c3cnn4ncccc34)n2)c1 [GW810576X],potency estimated from few doses,"CDK16; compound concentrations: 100 nM and 1000 nM (sheet 'Samples'), CATDS: 3.1157097879833801E-2",2230 nM
same,potency estimated from few doses,CDK2,1800 nM
same,potency estimated from few doses,CDK4; CATDS: 3.5176707262462401E-2,1130 nM
same,potency estimated from few doses,CDK9,119 nM
same,potency estimated from few doses,"CDKL5; compound concentrations: 100 nM and 1000 nM (sheet 'Samples'), CATDS: 0.306088725314409",8.45 nM
same,potency estimated from few doses,"CLK1; compound concentrations: 100 nM and 1000 nM (sheet 'Samples'), CATDS: 0.131869322388253",29.2 nM
same,potency estimated from few doses,"CLK4; compound concentrations: 100 nM and 1000 nM (sheet 'Samples'), CATDS: 7.3732839889054297E-2",90.9 nM
same,potency estimated from few doses,CSNK1D,1030 nM
same,potency estimated from few doses,CSNK1E,2230 nM
same,potency estimated from few doses,"DYRK1A; compound concentrations: 100 nM and 1000 nM (sheet 'Samples'), CATDS: 4.1731549571109597E-2",529 nM
same,potency estimated from few doses,FLT3,103 nM
same,potency estimated from few doses,GSK3A; CATDS: 0.103253823443788,45 nM
same,potency estimated from few doses,"GSK3B; compound concentrations: 100 nM and 1000 nM (sheet 'Samples'), CATDS: 9.7411606637186801E-2",50.3 nM
same,potency estimated from few doses,ICK,67.5 nM
same,potency estimated from few doses,NEK9,1210 nM
same,potency estimated from few doses,NNT,1570 nM
same,potency estimated from few doses,NUAK1,505 nM
same,potency estimated from few doses,Q6ZSR9,92.6 nM
same,potency estimated from few doses,RIOK2,1590 nM
same,potency estimated from few doses,TGFBR2,70.2 nM
